Tests used:
Assay in all cases: PBM binding z-score (relative to random genomic background probes); higher = stronger binding; sequences stand for … in GC…GCGATTGACAGCGTAGAATGAAGG
[1] = system: FXR:RXRa (NR concentration 270 nM, RXRa partner concentration 90 nM)
Outline: (§1)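 Binding z-scores were set against random background probes. The data came from custom Agilent 4×180K protein-binding microarrays carrying double-stranded probes with 34-nt variable regions, incubated 1 h with ligand-free nuclear receptor dimers. Partner-specific antibodies detected binding, and scanned fluorescence was regression-normalized.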

[2] = system: LXRa:RXRa (NR concentration 270 nM, RXRa partner concentration 90 nM)
Outline: as §1

[3] = system: LXRa homodimer (NR concentration 270 nM)
Outline: as §1

[4] = system: LXRb:RXRa (NR concentration 270 nM, RXRa partner concentration 90 nM)
Outline: as §1

[5] = system: LXRb homodimer (NR concentration 270 nM)
Outline: as §1

[6] = system: PPARa:RXRa (NR concentration 270 nM, RXRa partner concentration 90 nM)
Outline: as §1

[7] = system: PPARg:RXRa (NR concentration 180 nM, RXRa partner concentration 90 nM)
Outline: as §1

[8] = system: PPARg:RXRa 270nM:90nM, anti-RXR (NR concentration 270 nM, RXRa partner concentration 90 nM)
Outline: as §1

[9] = system: PPARg:RXRa 30nM:10nM, anti-RXR (NR concentration 30 nM, RXRa partner concentration 10 nM)
Outline: as §1

[10] = system: PPARg:RXRa 90nM:30nM, anti-RXR (NR concentration 90 nM, RXRa partner concentration 30 nM)
Outline: as §1

[11] = system: PPARg:RXRa DBDmut IVT, anti-RXR (DBD mutation: RXRa K156A/R161A, NR concentration 270 nM, RXRa partner concentration 90 nM)
Outline: as §1

[12] = system: PPARg:RXRa IVT, anti-PPARg (NR concentration 270 nM, RXRa partner concentration 90 nM)
Outline: as §1

[13] = system: PPARg DBDmut:RXRa IVT, anti-PPARg (DBD mutation: PPARg1 K132A/R137A, NR concentration 270 nM, RXRa partner concentration 90 nM)
Outline: as §1

[14] = system: PPARg DBDmut IVT, anti-PPARg (DBD mutation: PPARg1 K132A/R137A, NR concentration 270 nM)
Outline: as §1

[15] = system: PPARg homodimer (NR concentration 180 nM)
Outline: as §1

[16] = system: PXR:RXRa (NR concentration 270 nM, RXRa partner concentration 90 nM)
Outline: as §1

[17] = system: PXR homodimer (NR concentration 270 nM)
Outline: as §1

[18] = system: RARa:RXR (NR concentration 270 nM, RXRa partner concentration 90 nM)
Outline: as §1

[19] = system: RARa homodimer (NR concentration 270 nM)
Outline: as §1

[20] = system: RARb:RXRa (NR concentration 270 nM, RXRa partner concentration 90 nM)
Outline: as §1

Sequence | PBM binding z-score [1] | PBM binding z-score [2] | PBM binding z-score [3] | PBM binding z-score [4] | PBM binding z-score [5] | PBM binding z-score [6] | PBM binding z-score [7] | PBM binding z-score [8] | PBM binding z-score [9] | PBM binding z-score [10] | PBM binding z-score [11] | PBM binding z-score [12] | PBM binding z-score [13] | PBM binding z-score [14] | PBM binding z-score [15] | PBM binding z-score [16] | PBM binding z-score [17] | PBM binding z-score [18] | PBM binding z-score [19] | PBM binding z-score [20]
TCTTGTAGATCAATAGAGGTTGAGAAAGTGCGCT | 0.33 | 0.354 | -0.0207 | 0.212 | -0.126 | 0.471 | -0.324 | 1.44 | 2.63 | 1.98 | 1.55 | 0.494 | 0.467 | 0.307 | -0.399 | 1.01 | -0.0662 | 0.48 | -0.121 | -0.0211
TCTGCTAGGTTAGTTGGTCAGCTAACGAGCTGCC | -0.522 | -0.402 | -0.882 | -0.708 | -0.0822 | 0.052 | -0.648 | 0.707 | 0.944 | 0.973 | 1.37 | 1.5 | -0.266 | -0.918 | -1.12 | -0.398 | -1.1 | -0.512 | -1.39 | 0.525
AATACAGGGTCATCGTCGGCCAGAGTACGCACAG | 7.47 | 6.48 | 2.78 | 4.83 | 1.41 | 6.44 | 6.81 | 6.01 | 2.65 | 4.97 | 2.45 | 4.09 | 1.99 | 1.48 | 3 | 4.39 | 0.762 | 5.31 | 1.13 | 4.46
TCATATAGGTAAATGCTAGGTAAAAGTCCGATCT | 1.25 | 1.02 | 0.456 | 0.888 | 0.06 | 1.36 | 0.914 | 2.29 | 3.89 | 2.93 | 4.04 | 2.3 | 0.817 | 0.766 | 0.885 | 0.727 | 0.893 | 0.814 | 1.8 | 0.393
CCCACTGGGCCAAGGTCATTGATCAGTCAAAGCA | 3.13 | 2.95 | 1.44 | 2.57 | -0.562 | 3.8 | 4.07 | 4.12 | 1.57 | 3.3 | 2.96 | 4.5 | -0.866 | -1.7 | 1.75 | 3.5 | 1.12 | 3.45 | -0.0237 | 3.08
GCGACTGGGGCATCAGCAGGTTAGCATAACTTAA | -0.723 | -0.775 | -0.738 | 0.063 | -1.51 | 0.705 | 0.575 | 0.572 | -0.512 | 0.0276 | 3.62 | 2.57 | -1.06 | -1.09 | -0.262 | -0.392 | -0.845 | -0.492 | -0.942 | 0.511
TCTAGTTGGGCACGGAGGTCACACACGACGGGTA | 2.68 | 2.91 | 1.6 | 2.66 | 0.446 | 3.52 | 2.82 | 3.41 | 2.73 | 2.96 | 1.69 | 2.93 | 1.02 | -0.0176 | 2.73 | 3.91 | 0.835 | 4.24 | 0.793 | 3.36
CTCCAAAGGTCGTGCTCAGGTGAGTATACCAAAC | 5.95 | 4.42 | 0.227 | 3.67 | 0.361 | 5.08 | 3.62 | 4.58 | 1.3 | 3.35 | 0.883 | 1.49 | -0.0777 | -0.509 | 2.56 | 3.53 | 0.561 | 4.78 | 0.196 | 4.08
GATACAGGGTCAGCTAGAGGCCAGTGTATGGAAA | 4.14 | 2.46 | -0.408 | 2.42 | -0.768 | 4.11 | 3.25 | 3 | 1.16 | 1.86 | 0.823 | 2.25 | 0.256 | -0.378 | 3.5 | 3.29 | 0.17 | 4.54 | -0.191 | 4.15
ATATGTAGGGTATCGGGTCATTCAGTTTGCGCAT | 2.08 | 2.17 | 1.58 | 3.25 | 1.84 | 4.3 | 5.64 | 5.05 | 2.42 | 4.32 | 6.53 | 6.58 | 2.46 | 2.33 | 2.08 | 3.66 | 7.07 | 2.95 | 0.891 | 2.09
CAAACTAGGTCAGAACAGGACAGTGAAGGATGAT | 1.81 | 1.26 | 0.299 | 0.616 | 0.235 | 3.34 | 5.81 | 4.56 | 2.45 | 3.64 | 7.14 | 7.34 | 4.2 | 3.64 | 1.77 | 1.06 | 0.211 | 1.32 | 1.02 | 3.24
CAAACTAGGCCACCGGAAGGTCAAAGTCCGCATG | 2.96 | 3.08 | 3.39 | 3.15 | 0.364 | 4.46 | 5.26 | 5.14 | 1.86 | 4.33 | 7.33 | 6.74 | 1.26 | 1.26 | 3.52 | 3.81 | 1.26 | 4.32 | 1.24 | 3.54
CAGACTAGGTCACAGAGGTCAAAGTCCGTGCGTA | 6.87 | 6.52 | 6.79 | 6.23 | 1.62 | 6.22 | 8.66 | 7.43 | 5.05 | 7.36 | 7.57 | 8 | 2.36 | 0.704 | 4.93 | 6.65 | 11.5 | 7.28 | 2.93 | 5.07

Source: the supplement of paper PMC6555819
